Screens: PubChem BioAssay, several laboratories
PostGolgi ctrl: growth inhibition of yeast control strain, primary screen, counter-screen for post-Golgi transport modulator project; efflux-deficient yeast background strain, growth absorbance A615, 16 h; inhibition, % at 10 µM; 5% of 98,000 active
CYP2C9 inhib: blockers of cytochrome P450 2C9 activity – biochemical, luminescence, ADME assay, primary screen | 20% of 96,000 active | CYP2C9 Supersomes, luciferin-H conversion | inhibition, % at 5 µM;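 active = blocking of liver enzyme CYP2C9 beyond about 50% at 5 µM, limit read from the data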
Target sequence (P11712 whole entry, looked up): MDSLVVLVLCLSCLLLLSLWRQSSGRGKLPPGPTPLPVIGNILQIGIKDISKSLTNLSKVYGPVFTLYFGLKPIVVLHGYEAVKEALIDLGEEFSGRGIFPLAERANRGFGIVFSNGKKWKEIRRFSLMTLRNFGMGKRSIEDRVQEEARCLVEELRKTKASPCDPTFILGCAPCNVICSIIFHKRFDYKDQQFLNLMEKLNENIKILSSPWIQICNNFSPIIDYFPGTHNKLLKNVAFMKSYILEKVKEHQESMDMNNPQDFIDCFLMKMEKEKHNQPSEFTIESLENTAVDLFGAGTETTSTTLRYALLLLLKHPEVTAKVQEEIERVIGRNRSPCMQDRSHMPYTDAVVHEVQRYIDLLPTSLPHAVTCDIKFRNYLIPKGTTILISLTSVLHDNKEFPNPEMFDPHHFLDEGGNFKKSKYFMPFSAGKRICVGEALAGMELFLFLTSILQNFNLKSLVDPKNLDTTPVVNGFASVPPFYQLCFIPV
CYP2C19 act: human CYP2C19 activators, primary screen, biochemical, luminescence; Cytochrome P450 2C19 (Homo sapiens), P33261; recombinant CYP2C19, luciferin-H EGE luminescence; active compounds read high; 0 = fully inhibited enzyme, 1 = untreated enzyme; activation factor at 5 µM; 96,000 tested, under 10 active; AID 1025, 2008;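 active = activation factor of at least 2 at 5 µM in the primary screen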
CYP2C19 inhib: blockers of cytochrome P450 2C19 activity – biochemical, luminescence, ADME assay, primary screen; P33261; CYP2C19 Supersomes, luciferin-H EGE luminescence, 30 min; inhibition, % at 5 µM; 21% of 96,000 active;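 active = CYP2C19 inhibition above a set limit at 5 µM in the primary screen, cut at about 50% in these data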
CYP2C9 activ: human CYP2C9 activators, primary screen, biochemical, luminescence. Cytochrome P450 2C9 (Homo sapiens), P11712. recombinant CYP2C9, luciferin-H conversion; active compounds read high; factor 1 = untreated enzyme, 0 = blocked. activation factor at 5 µM. 1.4% of 96,000 active. AID 1024, 2008;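 active = activation factor of 2 or more for CYP2C9 at a 5 µM dose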
PostGolgi yeast: phenotypic screen on post-Golgi transport, primary screen. 0.9% of 98,000 active. AID 739, 2007. post-Golgi transport phenotypic cell assay. inhibition, % at 10 µM;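 note: yeast cells grown in 1536-well plates; yeast grown about 18 h at 30C before absorbance read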
A number is an active result; – = inactive; · = no result given. This is a sample that favours compounds with a hit; in the whole collection about 32% have one here. Cut-off read from the data, not from the text of the source, unless noted: active = inhibition above about 30%; inactive = the rest.

SMILES	PostGolgi ctrl	CYP2C9 inhib	CYP2C19 act	CYP2C19 inhib	CYP2C9 activ	PostGolgi yeast
O=C(c1ccc(Cl)cc1)c1cnc(Nc2ccccc2Cl)s1	–	–	–	–	–	–
CC(=O)c1cc(-c2ccccc2)n(CC(=O)N2CCCCC2)c1C	–	–	–	–	–	–
CC1CCN(CCNC(=O)C2CCCN(S(=O)(=O)c3cccc4nonc34)C2)CC1 (configuration not stated)	–	–	–	–	–	–
O=C(Nc1cccc(Cl)c1)c1ccc2c(=O)n3c(nc2c1)CCCCC3	–	63	–	–	–	–
CCCN(CCC)CCCNC(=O)C1c2cc(OC)c(OC)cc2C(=O)N(C)C1c1cccs1 (configuration not stated)	–	–	–	–	–	–
Cn1cc(SCC(=O)Nc2nccs2)c2ccccc21	–	–	–	64	–	–
Cc1c(C(=O)N2CCCCCC2)nnn1-c1nonc1N	–	–	–	–	–	–
CCSc1nc2c(sc3nc(C)cc(C)c32)c(=O)[nH]1	42	58	–	–	–	–
CC(C)[C@H](NC(=O)[C@@H]1CSCN1C(=O)OC(C)(C)C)C(=O)NCC1CCC(C(=O)O)CC1 (some centres not stated)	–	–	–	–	–	–
Cc1ccc(-n2cc3c(-c4cccc(Br)c4)nnc(C)c3n2)cc1	41	92	–	77	–	99
COc1ccccc1NC(=O)Cn1c(=O)oc2ccccc21	–	–	–	–	–	–
O=C(c1ccco1)N1CCN(c2nc3ccsc3c(=O)s2)CC1	–	64.4	–	–	–	–
Cc1ccc[n+](CC(=O)Nc2ccc([N+](=O)[O-])cc2Cl)c1	–	–	–	–	–	–
CCc1ccc(CNCCSc2nnnn2C)cc1	–	–	–	70	–	–
Cn1c2ccccc2c2c(C(=O)N3CCN(c4ccccn4)CC3)cn(C3CCCC3)c(=O)c21	–	94	–	69	–	–
O=[N+]([O-])c1ccc(N2CCN(S(=O)(=O)c3ccccc3)CC2)cc1NCCN1CCOCC1	–	70.1	–	54.8	–	–
CCCCCCCCCCNC(=O)C(=O)Nc1ccccn1	–	–	–	55	–	–
O=C(N/N=C/c1ccc(OC(=O)c2cccs2)cc1)c1cccc(F)c1	–	–	–	–	–	–
CCOC(=O)c1ccc(NC(=O)CSc2nnc(CNC(=O)c3c(F)cccc3Cl)o2)cc1	–	58	–	–	–	–
CCOCC(=O)Nc1cc(-c2cn3cccnc3n2)ccc1C	36	–	–	–	–	–
COc1cccc(CNC(=O)C2CCCN(c3nn4c(=O)cc(C)nc4s3)C2)c1OC (configuration not stated)	–	–	–	–	–	–
CC(C)c1ccc2oc(=O)cc(CN3CCN(c4ccc(F)cc4)CC3)c2c1	33	–	–	–	–	–
Cc1cc(C)n(-c2nc(NCC3CCCO3)c3c4c(sc3n2)COC(C)(C)C4)n1 (configuration not stated)	–	–	–	–	–	–
O=c1c(Cl)c(NCCO)ncn1-c1ccccc1	–	·	·	·	·	–
Cc1cccn2c(=O)c(C=O)c(N3CCCCCC3)nc12	–	–	–	–	–	–
SMILES	PostGolgi ctrl	CYP2C9 inhib	CYP2C19 act	CYP2C19 inhib	CYP2C9 activ	PostGolgi yeast
COC(=O)c1ccc(NC(=O)Nc2ccc(F)cc2)cc1	–	60	–	–	–	–
Cc1ccc(S(=O)(=O)NCC(=O)OCC(=O)NC(=O)c2cccn2C)cc1	–	–	–	–	–	–
CCC(c1nnnn1C(C)(C)C)N1CCN(c2cc(Cl)ccc2C)CC1 (configuration not stated)	–	79	–	–	–	–
CCCn1nc2cc(C(=O)NCc3ccc(C)cc3)ccc2c1OC	–	–	–	–	–	–
Cc1ccccc1-n1nc(C)c2cc(C(=O)N3CCN(S(=O)(=O)c4ccc(F)cc4)CC3)sc21	–	75.1	–	–	–	36.7
Cc1oc(-c2ccccc2Cl)nc1CSCC(=O)N1CCCC1	–	–	–	93	–	–
COC(=O)c1c(C(=O)OC)c(-c2ccccc2)n2c1CCC2	–	–	–	–	–	–
COc1cc(C)c(S(=O)(=O)N2CCCC2)cc1C	–	–	–	88	–	–
NCCc1nnc(SCc2ccc(F)cc2)o1	–	75	–	90	–	–
CCOc1ccc(C(=O)NCc2cccs2)cc1	–	–	–	66.9	–	–
Cc1ccc(OCCCC(=O)Nc2nccs2)cc1	–	54.7	–	53.9	–	–
O=C(Nc1cccc(Br)c1)/C(=C\c1cccnc1)NC(=O)c1ccco1	–	–	–	–	–	–
O=C(NCc1cccs1)C1CCCN(c2ncccn2)C1 (configuration not stated)	–	–	–	52.8	–	–
O=C(Nc1ccc(F)cc1)NC1CCCCC1	–	–	–	–	–	–
CN(Cc1ccccc1)C(=O)C1CCN(Cc2ccc(F)cc2)CC1	–	–	–	–	–	–
CC1CC(C)CN(c2ncnc3c2cnn3Cc2ccc(Cl)cc2)C1 (configuration not stated)	50.8	–	–	–	–	–
C/C(=N/NC(=O)c1cc2ccccc2cc1O)C1C(=O)c2ccccc2C1=O	–	98	–	91	–	–
O=S(=O)(c1ccc(OCC(O)CN2CCC(Cc3ccccc3)CC2)cc1)N1CCOCC1 (configuration not stated)	–	–	–	–	–	–
N#Cc1ccccc1NC(=O)COC(=O)c1ccc(S(=O)(=O)N2CCCC2)cc1	–	–	–	–	–	–
O=C(Nc1ccc(Cc2ccncc2)cc1)C1CCC(N2C(=O)C3C4C=CC(C4)C3C2=O)CC1 (configuration not stated)	–	95	–	96	–	–
CO/N=C(/CNC(=O)c1cccc(Cl)c1)c1ccc(Cl)cc1	–	68	–	92	–	–
O=C(C1CCCN(S(=O)(=O)c2cccc3nsnc23)C1)N1CCc2ccccc2C1 (configuration not stated)	–	–	–	–	–	–
CC1CCc2c(sc(NC(=O)c3ccc(-c4ccccc4[N+](=O)[O-])o3)c2C#N)C1 (configuration not stated)	–	91	–	–	–	–
CC1(C)C(=O)OC(c2ccco2)C(C)(C)C1=O (configuration not stated)	–	–	–	–	–	–
CCOc1cc(NC(=O)c2ccco2)c(OCC)cc1NC(=O)CCC(=O)NCc1cccnc1	–	–	–	–	–	–
CC(=O)C1=C(C)NC(=O)NC1c1cccc(O)c1 (configuration not stated)	–	–	–	–	–	–
Nc1c(S(=O)(=O)c2cccs2)c2nc3ccccc3nc2n1Cc1ccc2c(c1)OCO2	–	90.9	–	–	–	–
